# From PubChem BioAssay (NCI)
# Compounds without any hit were thinned out: in the full panel of roughly 79,000, 15% have a hit. Values without a mark were called inactive. Rule as the data show it: active = growth inhibition above about 70%; inactive = the rest.
# Experiment: NCI Yeast Anticancer Drug Screen. Data for the sgs1 mgt1 strain (AID 161);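 also: 0% = growth of cultures given vehicle only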
# Settings: S. cerevisiae sgs1 mgt1 strain, at 50.0 µM, stronger effect = higher value
# Method in brief: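 Mutant yeast exposed to compound; growth scored against vehicle-only wells.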
row,SMILES,growth inhibition [%]
1,CCOC(=O)c1ccc(-n2cnc(-c3ccc([N+](=O)[O-])cc3)c2)cc1,-8.8
2,CCCCCC#CC(=O)OCC,-6.25
3,CCN(CC)Cc1cc(NC(C)=O)ccc1O,-17.4
4,Cc1ccc(N=C(C(=O)c2ccccc2)C(Nc2ccc(C)cc2)C(=O)c2ccccc2)cc1 (stereo not given),17.8
5,CCCCCCCCCCCCCCCSc1ccc2ccccc2c1,-5.2
6,CCOC(=O)c1c[nH]n(Cc2ccccc2)c1=O,2.95
7,O=C(c1cccc(F)c1)c1ccccc1Cc1ccccc1,-8.05
8,Cc1cc(N(CCC#N)CCC#N)ccc1/C=C1\N=C(c2cc([N+](=O)[O-])ccc2Cl)N(c2cccc(Cl)c2)C1=O,-23.9
9,CCOC(=O)C1=C(C)NC(=O)NC1c1ccc(N(C)C)cc1 (stereo not given),23.2
10,CCN(c1ccccc1)S(=O)(=O)c1cc(N)ccc1C,2.55
11,CCOC(=O)CCCCCCCCCC[N+](CC)(CC)CC(=O)c1ccc(NC(C)=O)cc1,3.5
12,CCC(=S)Nc1ccc(Cl)cc1,-34.5
13,c1ccc2nc3ccccc3cc2c1,27.1
14,CCOC(=O)/C(C)=C/CC1=C(O)c2ccccc2C(=O)C1=O,14.1
15,Cc1cc2nnn(C3CCCCO3)c2cc1C (stereo not given),-17.9
16,O=C1OCC=C1COC1OC(CO)C(O)C(O)C1O (stereo not given),-12.8
17,COC1=CC(=O)C(C)=CC1=O,3.5
18,CC1CCC2(OC1)OC1CC3C4CCC5CC(O)CCC5(C)C4CC(=O)OC3(C)C1C2C (stereo not given),-14.8
19,O=C(NNC(=O)OCc1ccccc1)OCc1ccccc1,1.3
20,CC1=Nc2nc3ccccc3n2C(C)(C)C1,11.6

row,SMILES,growth inhibition [%]
1,Nc1ncc2c(n1)-c1ccccc1OC2NC1CC1 (stereo not given),-29.2
2,O=C(CC(=O)n1nc(-c2ccccc2)c(N=Nc2ccc([N+](=O)[O-])cc2)c1-c1ccccc1)Nc1ccc(Cl)cc1,52
3,O=C1C(=O)N(C23CC4CC(CC(C4)C2)C3)C(=S)N1c1ccccc1,-44.2
4,CC1OCC2CC3(O1)OC3C(COCC1OC3COC(C)OC4(C3)OC14)O2 (stereo not given),-3.45
5,c1ccc(COc2ccc3c(c2)CN(Cc2ccccc2)CO3)cc1,33.6
6,CNCCCCCCNc1cc(OC)cc2cccnc12,56
7,Cc1ccc(S(=O)(=O)N/N=C/C(C)(c2ccccc2)c2ccccc2)cc1,69.3
8,O=C(NN1C(=O)C(Cl)C1c1cccc(Cl)c1)c1ccccc1O (stereo not given),-8.35
9,CCOC(=O)C1=C(O)C(=O)c2ccoc2C1=O,-58
10,CC(CO)(CO)Nc1ncnc2ccccc12,-30.9
11,BrC1CCC(Br)CC1 (stereo not given),-8.45
12,Cc1nc2ccccc2o1,13.1
13,Cc1cc(-c2ccccc2)[nH]c1-c1nccc2ccccc12,0.8
14,CN1c2ccccc2Sc2cc(/C=C3/SC(=S)NC3=O)ccc21,3.55
15,Cc1nc2ccc(S(=O)(=O)Nc3ccccc3Cl)cc2c(=O)n1NC(=O)CNc1ccccc1Cl,13.4
16,C[C@]12CCC[C@H](O)[C@H]1O2,-16.1
17,Cc1ccc(C)o1,-8.65
18,CN(C)N=Nc1ccccc1,0
19,CC1(Br)CP(=O)(c2ccccc2)CC1Br (stereo not given),9.5
20,C=C(c1ccc(OC)cc1)c1cc(C(C)(C)C)c(O)c(C(C)(C)C)c1,-17.9
